Source: PubChem BioAssay AID652010 (The Scripps Research Institute Molecular Screening Center, 2013)
Out of some 370,000 compounds screened, about 4,100 (1.1%) were called active. The sample holds actives, similar compounds and a random draw of the others, so the mix is not that of the screen.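 How the source made its calls: active means inhibition above the mean over all tested compounds plus 3 SD (cut at about 3.6% in these data); inactive means the rest.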

Assay: relief of DAX-1 repression of SF-1 activity – cell-based, luminescence, SF-1 (NR5A1), full-length DAX-1, primary screen (AID 652010);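 further: 0% = DAX-1 cells with DMSO and 100% = cells lacking DAX-1 with DMSO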
Settings: HEK293T StAR-luciferase reporter, SF-1/DAX-1 repression relief; at 6.8 µM; stronger effect = higher value

Row | Compound | inhibition
1 | Cc1cccc(NC(=O)/C=C/c2ccc3c(c2)OCO3)n1 | 5.26% (active)
2 | Cc1ccc(Nc2c(F)c(F)c(F)c(F)c2C(=O)O)c(C)c1 | 0.38% (inactive)
3 | O=C(c1cc(-c2cccs2)on1)N1CCCCC1 | 4.8% (active)
4 | CC1CCN(C(=S)c2ccc(-c3ccc(Cl)cc3Cl)o2)CC1 | 0.67% (inactive)
5 | O=C(CCS(=O)(=O)c1ccccc1)Nc1ccc(Cl)c(Cl)c1 | -0.2% (inactive)
6 | C=CCN(CC=C)C(=O)CN1C(=O)c2ccccc2C1=O | -0.48% (inactive)
7 | COC(=O)c1ccccc1-n1cc(COC(=O)NCCc2ccccc2)nn1 | -0.35% (inactive)
8 | O=C(NCC(=O)N1CCCCCCC1)c1ccccc1Cl | -0.28% (inactive)
9 | C=CCOC/C=C/C#CCN(CC=C)Cc1ccc(OC)cc1OC | -0.5% (inactive)
10 | Nc1ccc2c(c1)C(O)c1ccc(Cl)cc1-2 (stereo unspecified) | 0.66% (inactive)
11 | CC(=O)Nc1cccc(C(=O)OCC(=O)NCc2cc(C)c(O)c(C)c2)c1 | 2.37% (inactive)
12 | C/C(=N/NC(=S)Nc1ccccc1)c1ccc2c(c1)OCO2 | 0.83% (inactive)
13 | O=C(/C=C/c1ccccc1)Nc1nnc(SCC(=O)c2ccc3ccccc3c2)s1 | 0.17% (inactive)
14 | Cc1cccc(/C(N)=N/OC(=O)c2ccccc2Cl)c1 | 4.38% (active)
15 | c1csc(-c2nnc(SCc3nc4ccccc4[nH]3)o2)c1 | -0.62% (inactive)
16 | CC1CCN(C(=O)COC(=O)c2cc(=O)[nH]c3ccccc23)CC1 | 9.38% (active)
17 | COc1ccc(CCNC(=O)CSc2nc(-c3ccc(OC)c(OC)c3)ccc2C#N)cc1 | -0.18% (inactive)
18 | CC(C)(C)c1ccc(/C=C/C(=O)Nc2ncccn2)cc1 | 3.9% (active)
19 | O=C1[C@@H]2C(c3cccnc3)=NO[C@@H]2C(=O)N1c1ccc(Cl)cc1Cl | -0.39% (inactive)
20 | C[C@H]1[C@H](c2ccccc2)Oc2cc(Br)ccc2S(=O)(=O)N1Cc1cccc(F)c1 | -0.98% (inactive)
21 | CCc1ccc(CN2C(=O)c3ccccc3C2C(=O)NCC2CCCO2)cc1 (stereo unspecified) | -0.05% (inactive)
22 | Clc1ccc2nc(CSc3ccccc3)cn2c1 | 4.45% (active)
23 | C[C@@H](NC(=O)c1ccccc1OCC(=O)Nc1ccc(I)cc1)C(=O)N(C)Cc1ccccc1 | -1.33% (inactive)

Row | Compound | inhibition
24 | C=C(C)C#CC(Cc1ccccc1)N(CC1CC1)/C(N)=N/C(=O)OCc1ccccc1 (stereo unspecified) | -1.59% (inactive)
25 | Cc1c(C=O)c2ccccc2n1CCOc1ccccc1 | -1.1% (inactive)
26 | COc1ccc(C2CC(c3cccs3)=Nc3ccccc3S2)cc1OC (stereo unspecified) | 1.16% (inactive)
27 | CCNc1nc(-c2cc3ccccc3o2)cs1 | 4.18% (active)
28 | O=C(Nc1cccc(F)c1)c1coc(=O)c(Br)c1 | 0.24% (inactive)
29 | Cc1cc(C)cc(NC(=O)N2CCC(N(C)CCC(C)C)CC2)c1 | 1.03% (inactive)
30 | COc1ccc(C(C)(O)c2nc(-c3cc(F)cc(F)c3)cs2)cc1 (stereo unspecified) | -0.31% (inactive)
31 | CC(C)CNc1cccc2c1S(=O)(=O)N(Cc1cn(Cc3ccc(Cl)cc3)nn1)Cc1ccccc1O2 | -0.85% (inactive)
32 | O=C(NCCN1C(=O)S/C(=C\c2cccnc2)C1=O)c1ccc(S(=O)(=O)N2CCCC2)cc1 | -0.2% (inactive)
33 | CSc1nc2nc3c(c(=O)n2[nH]1)CCC3 | -0.21% (inactive)
34 | Cc1ccc(NS(=O)(=O)c2cc3c(cc2Br)NC(=O)CO3)cc1C | -2.1% (inactive)
35 | O=C(NC1CCc2ccccc21)C12CN(Cc3ccccc3)CC1C(c1cccc([N+](=O)[O-])c1)=NO2 (stereo unspecified) | -0.99% (inactive)
36 | O=C(Nc1ccccc1)c1ccccc1Br | 4.1% (active)
37 | C#CCN1CC(C)/C(=N/O)CC1C (stereo unspecified) | 0.13% (inactive)
38 | CC(C)=CCc1c(O)c(CC=C(C)C)c2occ(-c3ccc(O)cc3)c(=O)c2c1O | 0.21% (inactive)
39 | COC(=O)c1ccc(CN2C(=O)NC(c3ccccc3)(c3ccccc3)C2=O)o1 | 0.15% (inactive)
40 | CCOC(=O)[C@@]12CCC3=C1N(CCC3)C(=O)[C@H](CC(=O)N1CCN(C(=O)c3ccco3)CC1)C2 | 0.29% (inactive)
41 | N#Cc1cccc(OC(=O)c2ccc3c(=O)n4c(nc3c2)CCC4)c1 | -0.02% (inactive)
42 | CCCCOc1ccc(-c2nnc(-c3ccco3)o2)cc1 | 4.13% (active)
43 | O=C(Nc1ccc(-c2nnc(-c3ccccc3)o2)cc1)C1CCCO1 (stereo unspecified) | 3.77% (active)
44 | CCN(C(=O)[C@@H](C1CC1)[C@@H](O)c1ccc2ccccc2c1)c1ccccc1 | -0.4% (inactive)
45 | CC(=O)Nc1cccc(C(=O)OCN2C(=O)c3ccccc3C2=O)c1 | 1.3% (inactive)
46 | CC(C)(C)c1ccc(CSc2nnc(-c3cccs3)o2)cc1 | -0.57% (inactive)

Row | Compound | inhibition
47 | COc1ccc(CN2C(=O)N3Cc4cc(OC)ccc4C3CS2(=O)=O)cc1 (stereo unspecified) | -0.73% (inactive)
48 | O=C(NC1CCC1)c1ccc(C#Cc2cccc(F)c2)c[n+]1[O-] | -2.3% (inactive)
49 | COc1ccc(NC(=O)CN2C(=O)CSc3ccc(S(=O)(=O)N4CCC(C)CC4)cc32)cc1 | -0.14% (inactive)
50 | O=C(NCCc1cccc(F)c1)C1CCCN(c2nc3ccccc3s2)C1 (stereo unspecified) | 0.01% (inactive)
51 | O=C(CSc1nnc2n1CCCN2)c1ccccc1 | 0.61% (inactive)
52 | Cc1ccc(N/C=C/C(=O)c2ccccc2)cc1C | 5.15% (active)
53 | COc1ccc(CN2C/C(=C/c3ccccc3)N3C(=O)C[C@@H](c4ccccc4)N=C23)c(OC)c1 | -0.16% (inactive)
54 | CCC(=O)Nc1ccc(-c2ccc(N3CCCCC3)nn2)cc1 | 4.53% (active)
55 | COc1ccc(C(=O)OCCN(C)C2CN(Cc3cn(Cc4cccc(C)c4)nn3)S(=O)(=O)C2)cc1OC (stereo unspecified) | -0.33% (inactive)
56 | COc1cc(C=C(OC(C)=O)c2ccc3c(c2)OCO3)cc(OC)c1OC | -1.67% (inactive)
57 | S=c1[nH]nc(/C=C/c2ccccc2)o1 | -0.19% (inactive)
58 | O=C(NC(=S)NC1CCCCC1)c1ccc(Cl)cc1 | 7.22% (active)
59 | COP(=O)(O)CNC(=O)OCc1ccccc1 | -0.36% (inactive)
60 | COc1ccc(-n2c(SCC(=O)NC3CCCC3)nnc2-c2ccncc2)cc1 | -0.56% (inactive)
61 | O=S(=O)(Oc1ccccc1C(=S)N1CCOCC1)c1ccc(Cl)cc1 | 3.63% (active)
62 | O=C(CSc1nc2ccccc2nc1N1CCCCC1)N1CCN(S(=O)(=O)c2cccc([N+](=O)[O-])c2)CC1 | 0.77% (inactive)
63 | CCN(CCCNC(=O)c1ccc2c(c1)NC(=O)CN2C)c1cccc(C)c1 | -0.89% (inactive)
64 | Nc1ccc2nn(-c3ccc(Cl)cc3)nc2c1 | 4.89% (active)
65 | Cc1ccc2c(c1)C1CN(C)CCC1N2S(=O)(=O)c1ccc(Oc2ccc([N+](=O)[O-])cc2)cc1 (stereo unspecified) | -0.52% (inactive)
66 | O=C(O)CC(Cc1ccccc1)C(=O)Nc1ccc([N+](=O)[O-])cc1 (stereo unspecified) | -0.05% (inactive)
67 | CCCN1C(=O)c2[nH]nc(-c3ccccc3)c2C1c1ccccc1 (stereo unspecified) | -1.18% (inactive)
68 | CN(CC(=O)Nc1ccc(F)cc1)CC(=O)N1CCCCC1 | 3.7% (active)
69 | COc1ccc(C(=NN)c2ccc(OC)cc2)cc1 | 0.31% (inactive)

Row | Compound | inhibition
70 | C=CCN1[C@H](CC(C)C)COc2cccc(N3CCCC3)c2S1(=O)=O | -1.88% (inactive)
71 | Cc1cccc(OC(C)C(=O)N2CCc3ccccc3C2)c1 (stereo unspecified) | -0.08% (inactive)
72 | Cc1ccc(/C=C2\CCn3c2nc2cc(C(=O)O)ccc2c3=O)c(C)c1 | -0.46% (inactive)
73 | CC(OC(=O)Cc1ccc(F)cc1)C(=O)N1CCc2ccccc21 (stereo unspecified) | 0.95% (inactive)
74 | COC(=O)[C@]1(C#N)CC(=O)N(CC2CCCCC2)[C@@H]1c1ccccc1 | 1.2% (inactive)
75 | CCOC(=O)C1CCCN(C(=O)c2cc(-c3cccs3)oc2C)CC1 (stereo unspecified) | -0.69% (inactive)
76 | CN1CCN(c2ccc(NC(=O)c3ccc4c(c3)OCCO4)cc2Cl)CC1 | 4.89% (active)
77 | CCCOc1ccc(Oc2c(Cl)cnn(Cc3cccc4ccccc34)c2=O)cc1 | 0.1% (inactive)
78 | CCOc1ccc(S(=O)(=O)Nc2cccc(C(=O)NCC3(N4CCCCC4)CCCCC3)c2)cc1 | 6.71% (active)
79 | O=C(Nc1nc2ccc(Cl)cc2s1)c1cc(-c2ccc(Cl)cc2)nc2ccccc12 | 0.51% (inactive)
80 | CCOC(=O)N1CCN(S(=O)(=O)c2ccc3c(c2)C(C)C(=O)N3)CC1 (stereo unspecified) | 0.76% (inactive)
81 | COc1ccccc1C(=O)CSc1nnc(-c2ccccn2)n1-c1ccccc1 | -0.86% (inactive)
82 | COc1ccc(-c2cn3ccsc3n2)cc1 | 4.57% (active)
83 | Nc1nc2cc(Cl)ccc2n1N | 0.18% (inactive)
84 | Cc1ccc(C(=O)NN(CCC#N)C2=NS(=O)(=O)c3ccccc32)cc1 | 0.06% (inactive)
85 | Cc1ccc(S(=O)(=O)NCCC(=O)Nc2cccc(S(N)(=O)=O)c2)cc1C | 0.14% (inactive)
86 | COc1cc(/C=C/C(=O)OCC(=O)NCCCc2ccccc2)ccc1O | -0.2% (inactive)
87 | O=C(CN1CCCc2ccccc21)NCc1ccc(F)cc1 | -0.22% (inactive)
88 | C=CCN1C(=O)[C@@H](CC(=O)NCC2CCCCC2)[C@]2(C(=O)OC)CCCCC=C12 | 0.53% (inactive)
89 | COC1=C[C@H](C(=O)NCCNC(C)=O)[C@H](C)[C@@H](c2ccccc2)CC1=O | 0.48% (inactive)
90 | COC(=O)[C@]12C[C@H](CC(=O)N3CCOCC3)C(=O)N(Cc3ccc(Cl)cc3Cl)C1=C[C@H](COCc1ccccc1)O[C@@H]2C | -0.57% (inactive)
91 | Cc1cccc(NC(=O)COc2ccc(Br)cc2C)n1 | 2.42% (inactive)
